The results in this text go back to PubChem BioAssay (EPA / NIEHS).

The structures appear in SMILES notation. Active and inactive are the calls of the source. Rule for the calls: active = hit-call score of the fitted dose curve at least 0.9, where 1 is the maximum; inactive = score below 0.9.

Sequence of Signal transducer and activator of transcription 3 (Homo sapiens) (P40763 whole entry, looked up): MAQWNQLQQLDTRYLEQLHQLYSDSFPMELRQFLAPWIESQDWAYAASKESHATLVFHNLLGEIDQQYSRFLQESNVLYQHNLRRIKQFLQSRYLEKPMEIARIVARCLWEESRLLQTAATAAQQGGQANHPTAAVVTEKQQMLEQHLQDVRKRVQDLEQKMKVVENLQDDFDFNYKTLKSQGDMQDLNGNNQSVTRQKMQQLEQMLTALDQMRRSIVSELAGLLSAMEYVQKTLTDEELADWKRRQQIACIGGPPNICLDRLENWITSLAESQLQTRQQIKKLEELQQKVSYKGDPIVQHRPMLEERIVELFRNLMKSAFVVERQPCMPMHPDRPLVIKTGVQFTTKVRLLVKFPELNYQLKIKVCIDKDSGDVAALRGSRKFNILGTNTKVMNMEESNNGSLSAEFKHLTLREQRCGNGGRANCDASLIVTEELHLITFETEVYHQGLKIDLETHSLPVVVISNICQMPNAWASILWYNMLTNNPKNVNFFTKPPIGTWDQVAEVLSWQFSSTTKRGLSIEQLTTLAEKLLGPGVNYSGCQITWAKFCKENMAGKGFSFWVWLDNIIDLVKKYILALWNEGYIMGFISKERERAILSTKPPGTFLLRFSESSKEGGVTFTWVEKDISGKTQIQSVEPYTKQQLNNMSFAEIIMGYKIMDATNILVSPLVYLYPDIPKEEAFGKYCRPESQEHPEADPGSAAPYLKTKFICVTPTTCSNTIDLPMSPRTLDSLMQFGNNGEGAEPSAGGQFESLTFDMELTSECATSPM

The first experiment deals with Transcription factor Sp1 (Homo sapiens) (UniProt P08047). The experiment is described as follows: ATG_Sp1_CIS: Attagene CIS-FACTORIAL HepG2 Assay for human Specificity Protein 1 (Sp1) (AID 2282961). The note with it: HepG2 Sp1 cis-reporter transcription, actives raise or lower the signal. The method, boiled down: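 Sp1-driven reporter mRNA, read as capillary electrophoresis fluorescence after RT-PCR, in transiently transfected HepG2 cells dosed for 24 h; signal change in either direction relative to DMSO.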
Sequence of Transcription factor Sp1 (Homo sapiens) (P08047 whole entry, looked up): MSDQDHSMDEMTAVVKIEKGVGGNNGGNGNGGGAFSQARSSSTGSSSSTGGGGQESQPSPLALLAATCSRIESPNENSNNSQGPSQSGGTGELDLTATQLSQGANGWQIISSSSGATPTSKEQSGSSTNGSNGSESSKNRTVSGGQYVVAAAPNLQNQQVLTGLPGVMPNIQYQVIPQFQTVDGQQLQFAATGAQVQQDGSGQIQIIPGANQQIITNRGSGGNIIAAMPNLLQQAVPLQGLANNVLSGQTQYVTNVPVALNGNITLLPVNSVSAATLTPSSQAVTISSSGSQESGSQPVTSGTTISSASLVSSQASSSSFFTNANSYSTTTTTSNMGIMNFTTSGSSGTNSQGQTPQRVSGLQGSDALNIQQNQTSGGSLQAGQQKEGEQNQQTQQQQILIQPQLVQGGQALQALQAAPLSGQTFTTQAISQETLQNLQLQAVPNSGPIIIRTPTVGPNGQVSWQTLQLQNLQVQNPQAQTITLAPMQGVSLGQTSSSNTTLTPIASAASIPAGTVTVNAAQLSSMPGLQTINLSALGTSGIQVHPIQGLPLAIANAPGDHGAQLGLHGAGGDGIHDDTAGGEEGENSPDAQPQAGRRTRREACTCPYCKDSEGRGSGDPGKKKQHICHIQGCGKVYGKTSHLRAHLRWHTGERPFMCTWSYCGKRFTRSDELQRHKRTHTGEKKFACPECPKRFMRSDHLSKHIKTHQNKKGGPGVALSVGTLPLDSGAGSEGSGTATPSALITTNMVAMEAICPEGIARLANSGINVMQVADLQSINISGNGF
As for `CCCCCCCCCCCCOC(=O)c1cc(O)c(O)c(O)c1`, the result was inactive.
For `CCOC(C)=O`, the compound was classed as inactive.
On to `Cc1ccccc1OCC(=O)O`, for which the result was inactive.
Same read-out and setting: the same measure for `NCc1cccc(CN)c1`: “inactive”; for `CC(C)(C)c1ccc(CCC=O)cc1`: “inactive”.
For the compound `CC(=O)CC(C)C`, the result was inactive.
Still for that read-out and setting: in the case of `NNc1nc(-c2ccc([N+](=O)[O-])cc2)cs1` it was “inactive”; in that of `OCC(F)(F)C(F)(F)C(F)(F)C(F)(F)C(F)(F)C(F)(F)C(F)(F)C(F)(F)C(F)(F)C(F)(F)C(F)(F)F`, “inactive”.
Regarding `COC(=O)C(F)(F)C(F)(F)C(F)(F)F`, the compound was classed as inactive.
Same read-out and setting: the same measure for `CCOC=O`: “inactive”.
Same read-out and setting: the same measure for `CCCCCCCCCCCC[N+](C)(C)CCCCCCCCCCCC`: “inactive”; for `CCCCCCCCCC=CCC1CC(=O)OC1=O` (centres undefined): “inactive”; for `FC(F)(F)C(F)(F)C(F)(F)Br`: “inactive”.
As for `Oc1cccc2c(O)cccc12`, the compound was called inactive.

Tested on in another experiment: not listed separately
In words: ATG_SREBP_CIS: Attagene CIS-FACTORIAL HepG2 Assay for human Sterol Regulatory Element Binding (SREBP) (AID 2282962). The note with it: HepG2 Attagene cis-factorial SREBP reporter, mRNA; actives raise or lower the signal. Put shortly:
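HepG2 cells transiently transfected with multiplexed cis-element reporter units report endogenous transcription factor activity. After 24 h of chemical exposure, reporter mRNA was quantified by RT-PCR, 6-FAM labelling, HpaI digestion and capillary electrophoresis; bidirectional fits used DMSO as baseline.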
Take `CC1=CC(=O)c2ccccc2C1=O`: the compound was classed as inactive.
For `CC(C)(C)C1CCCCC1O` (centres undefined), the compound was called inactive.
Take `CC(C)CCOCCC(C)C`: the result was inactive.
Regarding `CCCCCCCCCCCCCC[n+]1ccccc1`, the half-maximal activity concentration (AC50) is 2.7 µM (active).
Consider `CCCCCCCC(OC)OC`, for which the result was inactive.
Still for that read-out and setting: in the case of `O=CC(F)(F)C(F)(F)C(F)(F)C(F)F` it was “inactive”; in that of `CCCCCCCCCCCCCCC`, “inactive”; in that of `O=C1OC(=O)C(F)(F)C1(F)F`, “inactive”.
In the case of `COCN(COC)c1nc(N(COC)COC)nc(N(COC)COC)n1`, the result was inactive.
On the same count and under the same terms, in the case of `CC(=O)Nc1ccc(S(N)(=O)=O)cc1` it was “inactive”.
In the case of `CCCCCCCCCCCC(=O)NCCCN(C)C`, the AC50 is 8.13 µM (active).
As to `O=C(OC(=O)C(F)(F)C(F)(F)F)C(F)(F)C(F)(F)F`, the call was inactive.
On to `C[N+](C)(CCCNS(=O)(=O)CCC(F)(F)C(F)(F)C(F)(F)C(F)(F)C(F)(F)C(F)(F)F)CC(=O)[O-]`, for which the half-maximal activity concentration (AC50) was 0.00355 µM (active).
Regarding `CCOC(=O)CN[C@@H](C(=O)N1CC[C@H]1C(=O)NCc1ccc(/C(N)=N/O)cc1)C1CCCCC1`, the compound was classed as inactive.
Regarding `C/C=C/C(=O)C1=C(C)CCCC1(C)C`, the AC50 was 44.9 µM (active).
Regarding `O=C(NCc1ncc(C(F)(F)F)cc1Cl)c1c(Cl)cccc1Cl`, the half-maximal activity concentration (AC50) was 10.1 µM (active).
`CCCCCC(C)OC(=O)COc1ccc(Cl)c2cccnc12` (centres undefined): the call was inactive.
The same measure, in the same setting: in the case of `O=S(=O)(O)C(F)(F)C(F)(F)C(F)(F)C(F)(F)C(F)(F)C(F)(F)C(F)(F)C(F)(F)C(F)(F)C(F)(F)F` it was “inactive”; in that of `c1cc2cccc3c4cccc5cccc(c(c1)c23)c54`, “inactive”.
Take `CCCCC(CC)C(=O)OCCOCCOCCOCCOC(=O)C(CC)CCCC` (centres undefined): the call was inactive.
Regarding `CCCCCCCCCCCCOC(=O)c1cc(O)c(O)c(O)c1`, the AC50 is 2.85 µM (active).
As for `CCOC(C)=O`, the outcome was inactive.
Turning to `NCc1cccc(CN)c1`, the call was inactive.
With `CC(C)(C)c1ccc(CCC=O)cc1`, the compound was called inactive.
As to `CC(=O)CC(C)C`, the outcome was inactive.
As to `NNc1nc(-c2ccc([N+](=O)[O-])cc2)cs1`, the outcome was inactive.
For the compound `OCC(F)(F)C(F)(F)C(F)(F)C(F)(F)C(F)(F)C(F)(F)C(F)(F)C(F)(F)C(F)(F)C(F)(F)C(F)(F)F`, the result was inactive.
Regarding `COC(=O)C(F)(F)C(F)(F)C(F)(F)F`, the compound was called inactive.
For `CCOC=O`, the call was inactive.
Regarding `CCCCCCCCCCCC[N+](C)(C)CCCCCCCCCCCC`, the result was inactive.
As to `CCCCCCCCCC=CCC1CC(=O)OC1=O` (centres undefined), the half-maximal activity concentration (AC50) was 67.9 µM (active).
In the case of `FC(F)(F)C(F)(F)C(F)(F)Br`, the outcome was inactive.
Same read-out and setting: in the case of `Oc1cccc2c(O)cccc12` it was “inactive”.

The next experiment has as its target Signal transducer and activator of transcription 3 (Homo sapiens) (UniProt P40763). The experiment is described as follows: ATG_STAT3_CIS: Attagene CIS-FACTORIAL HepG2 Assay for human Signal Transducer and Activator of Transcription 3 (STAT3) (AID 2282963). The following applies: HepG2, Attagene cis-factorial STAT3 reporter transcription; actives raise or lower the signal. Put shortly: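 HepG2 cells transiently transfected with multiple cis-element-driven reporter units report endogenous transcription factor activity. After 24 h compound exposure, reporter mRNA is measured by RT-PCR, 6-FAM labelling, HpaI digestion and capillary electrophoresis. Fitted bidirectionally versus DMSO.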
Regarding `CC1=CC(=O)c2ccccc2C1=O`, the compound was classed as inactive.
Same read-out and setting: the same measure for `CC(C)(C)C1CCCCC1O` (centres undefined): “inactive”.
As for `CC(C)CCOCCC(C)C`, the call was inactive.
As for `CCCCCCCCCCCCCC[n+]1ccccc1`, the result was inactive.
For the compound `CCCCCCCC(OC)OC`, the compound was called inactive.
As for `O=CC(F)(F)C(F)(F)C(F)(F)C(F)F`, the compound was called inactive.
Take `CCCCCCCCCCCCCCC`: the compound was classed as inactive.
With `O=C1OC(=O)C(F)(F)C1(F)F`, the call was inactive.
In the case of `COCN(COC)c1nc(N(COC)COC)nc(N(COC)COC)n1`, the compound was classed as inactive.
As for `CC(=O)Nc1ccc(S(N)(=O)=O)cc1`, the result was inactive.
The same measure, in the same setting: the same measure for `CCCCCCCCCCCC(=O)NCCCN(C)C`: “inactive”; for `C=CC(C)(CCC=C(C)C)OC(C)=O` (centres undefined): “inactive”.
Turning to `O=C(OC(=O)C(F)(F)C(F)(F)F)C(F)(F)C(F)(F)F`, the compound was called inactive.
For `C[N+](C)(CCCNS(=O)(=O)CCC(F)(F)C(F)(F)C(F)(F)C(F)(F)C(F)(F)C(F)(F)F)CC(=O)[O-]`, the compound was classed as inactive.
Turning to `CCOC(=O)CN[C@@H](C(=O)N1CC[C@H]1C(=O)NCc1ccc(/C(N)=N/O)cc1)C1CCCCC1`, the call was inactive.
`CC(O)COc1ccccc1` (centres undefined): the compound was classed as inactive.
On to `CCC(C)c1ccccc1O` (centres undefined), for which the compound was classed as inactive.
Take `C/C=C/C(=O)C1=C(C)CCCC1(C)C`: the compound was classed as inactive.
Still for that read-out and setting: the same measure for `O=C(NCc1ncc(C(F)(F)F)cc1Cl)c1c(Cl)cccc1Cl`: “inactive”; for `CCCCCC(C)OC(=O)COc1ccc(Cl)c2cccnc12` (centres undefined): “inactive”; for `O=S(=O)(O)C(F)(F)C(F)(F)C(F)(F)C(F)(F)C(F)(F)C(F)(F)C(F)(F)C(F)(F)C(F)(F)C(F)(F)F`: “inactive”.
Still for that read-out and setting: the same measure for `c1cc2cccc3c4cccc5cccc(c(c1)c23)c54`: “inactive”; for `CCCCC(CC)C(=O)OCCOCCOCCOCCOC(=O)C(CC)CCCC` (centres undefined): “inactive”.
Still for that read-out and setting: in the case of `CCCCCCCCCCCCOC(=O)c1cc(O)c(O)c(O)c1` it was “inactive”.
On to `CCOC(C)=O`, for which the result was inactive.
Same read-out and setting: the same measure for `Cc1ccccc1OCC(=O)O`: “inactive”; for `NCc1cccc(CN)c1`: “inactive”; for `CC(C)(C)c1ccc(CCC=O)cc1`: “inactive”.
For `CC(=O)CC(C)C`, the compound was called inactive.
For `NNc1nc(-c2ccc([N+](=O)[O-])cc2)cs1`, the call was inactive.
As for `OCC(F)(F)C(F)(F)C(F)(F)C(F)(F)C(F)(F)C(F)(F)C(F)(F)C(F)(F)C(F)(F)C(F)(F)C(F)(F)F`, the result was inactive.
Still for that read-out and setting: the same measure for `COC(=O)C(F)(F)C(F)(F)C(F)(F)F`: “inactive”; for `CCOC=O`: “inactive”; for `CCCCCCCCCCCC[N+](C)(C)CCCCCCCCCCCC`: “inactive”.
Regarding `CCCCCCCCCC=CCC1CC(=O)OC1=O` (centres undefined), the call was inactive.
Turning to `FC(F)(F)C(F)(F)C(F)(F)Br`, the result was inactive.
For the compound `Oc1cccc2c(O)cccc12`, the compound was called inactive.
